# From PubChem
# This is a sample that favours compounds with a hit; in the whole collection about 3% have one here.
# KCNH2 WT inh = qHTS for Inhibitors of KCHN2 3.1: Wildtype qHTS | Voltage-gated inwardly rectifying potassium channel KCNH2 (Homo sapiens), Q12809 | U2OS, BacMam KCNH2, thallium flux FluxOr; active compounds read low | activity change, % at 1.84 µM | 340,000 tested, 0.37% active | AID 720551, 2013;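 active means maximum activity change below -70%; inconclusive means maximum activity change between -70% and -50%; inactive means maximum activity change above -50%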; further: on the % scale 0 is the no-effect control and ±100 the full control effect
#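 U2OS cells transduced with wild-type KCNH2 virus are loaded with FluxOr dye for 45 min, and thallium flux is measured in kinetic reads before and after stimulation buffer. Rate constants are normalized to DMSO controls.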
# KCNH2 3.1 block = qHTS for Inhibitors of KCHN2 3.1: Mutant qHTS; activity change, % (tested at about 1.8 µM); 340,000 tested, 0.95% active; AID 720553, 2013; Potassium voltage-gated channel subfamily H member 2, brain isoform KCNH2 3.1 (human); U2OS KCNH2 3.1, thallium flux FluxOr; active compounds read low;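 active means maximum activity change below -70%; inconclusive means maximum activity change from -70% to -50%; inactive means maximum activity change above -50%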;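 further: thallium influx rate constant from kinetic fluorescence after stimulation buffer; on the % scale 0 is the no-effect control and ±100 the full control effect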
#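 Channel expression came from 3.1 mutant virus (1.77 x 10^8 /mL) applied to suspended U2OS cells for 4 h. Flux was tracked with FluxOr dye plus Red40 quencher, and kinetic rate constants normalized to controls.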
# ALOX12 inh = Primary qHTS assay for inhibitors of human arachidonate 12S-lipoxygenase (ALOX12): Round 2; Polyunsaturated fatty acid lipoxygenase ALOX12 (Homo sapiens), P18054; purified 12hLO, xylenol orange hydroperoxide absorbance; Potency, µM (titrated, usually from 108 µM), without a hit: at the highest dose activity change, negative = inhibition, most hits filed as inhibitors; 580,000 tested, 1.1% active; AID 1671190, 2021; active means well fitted inhibition curve with a large enough effect; inconclusive means small, poorly fitted or top-dose-only effect, or another doubt; inactive means no such curve, though single readings can be large or run the other way; further: potency means the concentration at half of the fitted maximal effect; on the % scale 0 is the no-effect control and ±100 the full control effect
#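 Hydroperoxide product was detected by ferrous iron/xylenol orange as the 573 to 405 nm absorbance ratio. Arachidonic acid at 40 uM (final) was turned over for 30 min at room temperature by 150 nM human 12hLO, pH 7.0 Hepes buffer, after 15 min compound preincubation.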
# LDHA inh = qHTS assay for inhibitors of human lactate dehydrogenase. AID 1347041, 2019. purified LDHA, NADH/diaphorase-resazurin fluorescence; active compounds read low. 480,000 tested, 0.15% active. L-lactate dehydrogenase A chain (Homo sapiens), P00338. activity change, % (values are at about 110 or 230 µM); in the data active means activity change below about -30%; inconclusive means mostly about -25% to -30%;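 further: plate controls were DMSO wells for no effect and wells without enzyme for full effect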
#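 Human LDH5 at 2 nM final in Tris HCl pH 7.4 with 0.06 mM NADH and 0.2 mM pyruvate, reacted 5 minutes at room temperature. Remaining NADH coupled via diaphorase/resazurin; resorufin fluorescence read at 0 and 20 minutes, normalized to enzyme-free and DMSO wells.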
# Chronic BCR inh = qHTS Assay to Find Inhibitors of Chronic Active B-Cell Receptor Signaling; ABC-DLBCL IkBa-CBG/CBR reporter, luminescence ratio, 4 h; Potency, µM (series often up to 46.1 µM), without a hit: at the top dose activity change, negative = inhibition, hits mostly inhibitors; 340,000 tested, 0.05% active; AID 493014, 2011; active means well fitted inhibition curve with a large enough effect in the signal ratio, with a control signal flat, not every such curve was filed as active; inconclusive means small, poorly fitted or top-dose-only effect, or effect the other way, or a change in a side signal; the % refers to the signal ratio;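 further: potency means the concentration at half of the fitted maximal effect; plate controls were basal doxycycline-induced cells for no effect and cells given 10 µM MG132 for full effect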
#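 Doxycycline induced both beetle luciferases in TMD8 lymphoma cells; IKK-driven degradation limits the IkappaBalpha-fused green signal, while red luminescence normalises for cell number and nonspecific effects. Compounds tested up to 46 uM, 4 hrs.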
# ClpP mod = qHTS Assay for Activators of ClpP | Potency, µM (highest dose often 57.5 µM), for inactives: at the top dose activity change, negative = active | AID 651965, 2013 | ATP-dependent Clp protease proteolytic subunit (Bacillus subtilis (strain 168)), P80244 | 340,000 tested, 1.9% active | purified B. subtilis ClpP, FRET peptide cleavage, 20 min; active means well fitted falling curve with a large enough effect; inconclusive means small, poorly fitted or top-dose-only effect; inactive means no such curve, though single readings can be large or run the other way; further: potency means the concentration at half of the fitted maximal effect; the source files actives as falling curves though it sought activators and does not explain the sign; nearly all actives have a fitted effect of over 65% in size
# Target sequence (P80244 whole entry, looked up): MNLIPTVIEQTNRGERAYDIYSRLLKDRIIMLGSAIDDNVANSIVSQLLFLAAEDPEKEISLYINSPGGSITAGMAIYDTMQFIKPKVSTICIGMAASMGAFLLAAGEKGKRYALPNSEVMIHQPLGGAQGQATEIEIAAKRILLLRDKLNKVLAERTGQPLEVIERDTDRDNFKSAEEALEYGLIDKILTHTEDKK
#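 Buffer: 100 mM Tris/HCl pH8, 100 mM KCl, 0.05% low protease BSA, 2.5% glycerol, 0.01% Tween-20. ClpP 10 microg/mL final; 20 min RT; delta FRET normalized to ADEP and DMSO controls.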
# Starred values were filed as active, the others as inactive; i = inactive; u = inconclusive; x = not tested or not shown; [ ] = remark or other dose.
SMILES,KCNH2 WT inh,KCNH2 3.1 block,ALOX12 inh,LDHA inh,Chronic BCR inh,ClpP mod
COC(=O)c1ccc(C(=O)OC)c(NC(=S)N2CCN(C)CC2)c1,-11,-7,u,-6,2%,x
O=C1c2ccc3c4c(ccc(c24)C(=O)N1NC(=O)C(F)(F)F)CC3,46,-16,-24%,3,-14%,35µM*
Cc1ccc(-n2ncc3c(N(C)Cc4ccccc4)ncnc32)cc1,x,x,-21%,10,u,32µM*
CC(=O)NC1(C)CCN(Cc2cccc(-c3ccccc3)c2)C1 (centres undefined),x,x,-17%[176 µM],x,x,x
Cc1ccc(S(=O)(=O)Nc2ccc(Nc3nccn4c(-c5ccccc5Oc5ccccc5)cnc34)cc2)cc1,x,x,u,-10,x,u
CC(=O)c1c(O)cc(C)n(-c2ccc(F)cc2)c1=O,-8,-3,u,-3,0%,-1%
O=C(Nc1ccc(F)cc1F)C1CC2CCC1C2 (centres undefined),x,x,7%,13,x,x
CC(C)(C)C(=O)[C@@H]1[C@@H](C(=O)c2ccccc2)[C@@]2(C(=O)Nc3ccccc32)[C@H]2c3ccccc3C=CN12,x,x,u,22,x,x
COc1ccc(Nc2c(-c3ccc(OC)cc3)nc3cnccn23)cc1,1,0,u,-1,-1%,-2%
OCC1(CCOc2ccccc2)CCN(Cc2ccncc2)CC1,30,-1,-2%,-4,2%,-4%
CCCC(=O)NC(=S)Nc1cccc(Cl)c1N1CCCCC1,-41,2,u,1,12%,1%
COc1cccc(NC(=O)CSC2=C(C#N)C(c3ccco3)C3=C(CCCC3=O)N2)c1 (centres undefined),-21,21,-14%,-4,u,-7%
O=C(Cc1csc(-c2ccc(F)cc2)n1)Nc1ccnn1Cc1ccc(Cl)cc1,x,x,u,-2,x,x
COc1ccc(C(=O)OCC(=O)NC(C)CCc2ccccc2)cc1OC (centres undefined),-77*,80,76%,0,-3%,-4%
Cn1c2ccc(F)cc2c2ncn(CCCN(CCO)CCO)c(=O)c21,4,7,0%,-3,u,28µM*
CC(C)(C)c1ccc(CN2C3=NCCCN3c3ccccc32)cc1,11,-80*,-25%,-4,u,-1%
O=C(Nc1cccc(-c2cn3cccnc3n2)c1)c1ccc2c(c1)OCO2,6,-7,-7%,2,u,28µM*
CCN(Cc1ccc(OC)c(COC)c1)CC1CCCN(CCc2cccc(OC)c2)C1 (centres undefined),42,-9,-20%,-15,u,-2%
COc1ccc(OC)c(N=c2ssnc2Cl)c1,19,-8,u,3,5%,-10%
CCCCOC(=O)c1sc2nc(C)cc(C)c2c1N,-1,-6,x,-1,u,x
COc1ccc(C(=O)CSc2nnc(-c3ccco3)c(-c3ccco3)n2)cc1,-6,35,20µM*,0,-12%,0%
COC(=O)C1=C(C)N(Cc2ccccc2)C(=NCc2cc(OC)c(OC)c(OC)c2)N[C@H]1c1ccccc1,x,x,x,0,u,1%
O=c1c2sccc2ncn1Cc1coc(-c2ccccc2Cl)n1,x,x,u,1,x,x
O=C(NCCN1CCC(n2c(=O)[nH]c3ccccc32)CC1)c1ccc(Cl)c(Cl)c1,x,x,32µM*,0,x,-1%
CCCOc1c(Cl)cc(C(=O)N(Cc2sccc2C)C2CCS(=O)(=O)C2)cc1Cl (centres undefined),x,x,-3%,6,x,x
SMILES,KCNH2 WT inh,KCNH2 3.1 block,ALOX12 inh,LDHA inh,Chronic BCR inh,ClpP mod
Cc1cncnc1C1CCN(c2cc(C3CC(N)C3)ncn2)CC1 (centres undefined),x,x,14µM*,x,x,x
O=C(Nc1ccccc1Cc1ccccc1)c1oc2ccccc2c1COc1ccccc1,6,-26,-16%,-3,3%,28µM*
O=C(C[n+]1c2ccccc2cc2ccccc21)c1ccc(F)cc1,x,x,x,-45*,x,4%
Cc1cn2nc(N)c3ccccc3c2n1,-4,2,1%,-10,2%,28µM*
CCn1c(=O)n(CCC(=O)Nc2ccccc2C)c2ccccc21,x,x,-20%,0,x,x
O=C(Cn1cnc2ccccc2c1=O)OCC(=O)c1ccc2c(c1)OCO2,x,x,-27%,0,x,x
CC(=O)Nc1ccc(CN2CCCC23Cc2ccccc2CN(C(C)=O)C3)cc1 (centres undefined),x,x,14%[6.33 µM],x,x,x
CCc1cc2c3c(c(=O)oc2cc1OCC(=O)OC)CCCC3,0,-100*,10%,-3,u,4%
OCCOCCNc1ncnc2sc(-c3ccccc3)cc12,-3,1,-1%,-1,u,32µM*
Cc1cc(C)n(Cc2ccc(C(=O)Nc3ccc(Br)cc3C)o2)n1,12,1,35µM*,2,3%,-2%
Cc1csc(NC(=O)Cc2ccc3ccccc3c2)n1,x,x,-42%,4,x,x
Cc1ccsc1/C=C(/C#N)C(=O)c1ccccc1,x,x,u,4,x,x
c1ccc(OCCN2CCC(c3nc4ccccc4s3)CC2)cc1,x,x,5µM*,-4,x,x
O=C(CCCCCn1c(=O)[nH]c2ccccc2c1=O)NCc1ccccc1,x,x,u,-2,-5%,-12%
N#CC1(Cc2ccccc2)c2ccccc2C=CN1C(=O)c1ccccc1 (centres undefined),5,6,-4%,-4,15%,2%
O=C(O)C1CCN(/C=C/C(=O)C(F)(F)F)CC1,x,x,u,-1,x,x
CCOC(=O)C1=C(C)NC2=C(C(=O)CCC2)C1c1cn(Cc2ccc(Cl)cc2Cl)nc1-c1ccccc1 (centres undefined),13,u,-7%,2,u,28µM*
CCC(C)NS(=O)(=O)c1c(C)cc(N2C(=O)CCS2(=O)=O)cc1C (centres undefined),x,x,23%,-15,x,x
CN1/C(=C\C(=O)COC(=O)c2ccc(O)cc2)C(C)(C)c2ccccc21,-4,9,u,3,u,-21%
Cc1ccc(NC2Nc3cc(C)nn3S2)c(C)c1 (centres undefined),0,12,40µM*,-3,u,x
